Results as given in the supplement of paper PMC8253809.

Key:
Assay in all cases: growth inhibition (% activity, log2 RLU normalised to DMSO / staurosporine); higher = more growth inhibition
Conditions in all cases: 33 µM
[1] = system: DIPGX29 (H3.3 K27M diffuse intrinsic pontine glioma line)
Summary of the method: (§1)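 Approved drugs were tested in triplicate at a single final concentration of about 33 μM for 7 days at 37 °C, 5% CO2, on pHGG cell lines and H9-derived neural stem cells. Readout was CellTiter-Glo luminescence, log2-transformed and scaled per plate to % activity between solvent and positive control wells. The median over replicates gives the growth-inhibition value.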

[2] = system: DIPGX37 (H3.3 K27M diffuse intrinsic pontine glioma line)
Summary of the method: as §1

[3] = system: DIPGX7 (H3.3 K27M diffuse intrinsic pontine glioma line)
Summary of the method: as §1

[4] = system: DIPGX9 (diffuse intrinsic pontine glioma line)
Summary of the method: as §1

[5] = system: HGGX39 (paediatric high-grade glioma line)
Summary of the method: as §1

[6] = system: HGGX6 (H3.3 G34R paediatric high-grade glioma line)
Summary of the method: as §1

[7] = system: HNSC
Summary of the method: as §1

[8] = system: SUDIPGIV (diffuse intrinsic pontine glioma line)
Summary of the method: as §1

[9] = system: SUDIPGVI (diffuse intrinsic pontine glioma line)
Summary of the method: as §1

[10] = system: SUDIPGXIII (diffuse intrinsic pontine glioma line)
Summary of the method: as §1

Compound	growth inhibition [1]	growth inhibition [2]	growth inhibition [3]	growth inhibition [4]	growth inhibition [5]	growth inhibition [6]	growth inhibition [7]	growth inhibition [8]	growth inhibition [9]	growth inhibition [10]
COc1ccc2c(c1OC)C(=O)O[C@@H]2[C@H]1c2c(cc3c(c2OC)OCO3)CCN1C	-0.0995%	0.428%	-0.697%	-1.08%	0.078%	1.48%	-1.88%	-0.28%	-0.0763%	1.03%
CCCOc1ccc2[nH]c(NC(=O)OC)nc2c1	6.12%	5.82%	6.31%	9.95%	7.33%	9.96%	66.6%	11.4%	-1.9%	3.23%
NCCCCCC(=O)O	0.867%	2.56%	2.76%	1.09%	2.5%	4.7%	0.436%	1.23%	0.903%	-1.64%
CC[C@H](C)[C@H](N)C1=N[C@H](C(=O)N[C@@H](CC(C)C)C(=O)N[C@H](CCC(=O)O)C(=O)N[C@H](C(=O)N[C@H]2CCCCNC(=O)[C@H](CC(N)=O)NC(=O)[C@@H](CC(=O)O)NC(=O)[C@H](Cc3cnc[nH]3)NC(=O)[C@@H](Cc3ccccc3)NC(=O)[C@H]([C@@H](C)CC)NC(=O)[C@@H](CCCN)NC2=O)[C@@H](C)CC)CS1	0.716%	-3.59%	2.09%	-0.221%	2.77%	-1.08%	1.3%	0.589%	-1.54%	-1.26%
CC[C@]1(O)C[C@@H]2CN(CCc3c([nH]c4ccccc34)[C@@](C(=O)OC)(c3cc4c(cc3OC)N(C)[C@H]3[C@@](O)(C(=O)OC)[C@H](OC(C)=O)[C@]5(CC)C=CCN6CC[C@]43[C@@H]65)C2)C1	13%	14%	13.2%	22%	17.1%	11.5%	55.5%	32%	16.1%	18.3%
C=CC(=O)N1CCC[C@@H](n2nc(-c3ccc(Oc4ccccc4)cc3)c3c(N)ncnc32)C1	6.19%	0.894%	0.519%	7.17%	1.36%	12.5%	10.8%	-2.32%	2.15%	-9.86%
C[C@H](N[C@@H](CCc1ccccc1)C(=O)O)C(=O)N1CCC[C@H]1C(=O)O	-1.89%	-2.46%	0.194%	-1.9%	-1.61%	-3.59%	-1.1%	-2.75%	-6.88%	-1.42%
C[C@@H](O)[C@H]1C(=O)N2C(C(=O)O)=C(S[C@@H]3CN[C@H](C(=O)N(C)C)C3)[C@H](C)[C@H]12	-2.93%	0.205%	-1.37%	-0.242%	-2.33%	-3.05%	4.4%	-2.08%	-2.04%	0.717%
C[C@@H]1C[C@H]2[C@@H]3CCC4=CC(=O)C=C[C@]4(C)[C@@]3(Cl)[C@@H](O)C[C@]2(C)[C@@]1(OC(=O)c1ccco1)C(=O)CCl	2.55%	2.99%	2.36%	5.3%	6.75%	4.28%	0.466%	14.2%	2.53%	-3.14%
Cn1c(=O)c2[nH]cnc2n(C)c1=O	-2.13%	0.51%	-0.294%	-0.0831%	-0.447%	0.444%	-5.61%	-0.366%	-2.69%	-1.98%
CC1=C(/C=C/C(C)=C/C=C/C(C)=C/C=C/C=C(C)/C=C/C=C(C)/C=C/C2=C(C)CCCC2(C)C)C(C)(C)CCC1	-2.65%	-1.75%	-0.22%	-2.07%	-4.95%	-2.28%	-2.5%	-5%	-7.28%	-0.475%
CC12CC3CC(C)(C1)CC(N)(C3)C2	0.0357%	-0.52%	0.741%	1.54%	1.57%	1.17%	-0.299%	0.153%	0.617%	1.06%
CCOC(=O)CCC(=O)O[C@H]1[C@H](O[C@@H]2[C@@H](C)[C@H](O[C@H]3C[C@@](C)(OC)[C@@H](O)[C@H](C)O3)[C@@H](C)C(=O)O[C@H](CC)[C@@](C)(O)[C@H](O)[C@@H](C)C(=O)[C@H](C)C[C@@]2(C)O)O[C@H](C)C[C@@H]1N(C)C	-2.45%	-0.105%	1.67%	-1.7%	-1.58%	-2.75%	19.9%	-1.78%	-9.9%	2.09%
O=C([O-])CC(O)(CC(=O)[O-])C(=O)[O-].O=C([O-])CC(O)(CC(=O)[O-])C(=O)[O-].[Bi+3].[K+].[K+].[K+].[K+].[K+]	-1.08%	-0.559%	-0.17%	0.156%	-0.856%	0.952%	-0.691%	-1.2%	-0.266%	-15.3%
OC(Cn1cncn1)(Cn1cncn1)c1ccc(F)cc1F	0.884%	-0.267%	1.06%	1.31%	1.3%	1.42%	1.54%	-0.234%	1.91%	0.862%
NNC(=O)c1ccncc1	3.87%	-2.25%	1.93%	0.954%	0.333%	-0.478%	44.1%	3.88%	-2.88%	-0.311%
CN(C)[C@@H](CCOc1cccc2ccccc12)c1ccccc1	10.6%	0.861%	6%	3.36%	5.09%	0.0424%	67.5%	3.4%	-2.24%	0.415%
CN1CCN2c3ncccc3Cc3ccccc3C2C1 (stereo not given)	-2.74%	-1.56%	-0.7%	-1.19%	1.93%	-2.31%	2.94%	-0.123%	-5.43%	-0.736%
CCC(=O)OCC(=O)[C@@]1(OC(=O)CC)[C@@H](C)C[C@H]2[C@@H]3CCC4=CC(=O)C=C[C@]4(C)[C@@]3(Cl)[C@@H](O)C[C@@]21C	2.67%	-2.69%	1.9%	4.04%	3.24%	1.72%	0.321%	-1.55%	-0.46%	0.862%
CN(C)C/C=C/C(=O)Nc1cc2c(Nc3ccc(F)c(Cl)c3)ncnc2cc1O[C@H]1CCOC1	21.1%	8.76%	29.6%	14.3%	11.5%	47.5%	59.4%	10.9%	-0.744%	0.97%
